Assay results: PubChem BioAssay AID1159580 (chemical genetic matrix, 2015)
Where “and” joins values, the source holds several entries; their conditions need not be identical. Equal values may be shown once. Out of some 5,500 compounds screened, about 2,000 (36%) were called active. Inconclusive results (about 18%) are left out. Rule as the data show it: active = normalized growth mostly below about 0.91 (no sharp cut-off); inconclusive = no clear call, values can overlap the other calls; inactive = mostly above about 0.92. The list shows a part of the results.

Experiment: chemical genetic growth profiling, strain panel (AID 1159580);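 also: tested at 20 µM; growth read once vehicle control cultures reached saturation at 30 °C; 1 = growth at the plate median or of vehicle wells; lower values mean less growth of the strain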
Settings: growth OD

Measured: normalized growth

C/C1=C\CCC(=O)C2CC(C)(C)C2CC1 (stereo unspecified)
inactive: S. cerevisiae deletion strains, locus YBR021W, strain FUR4, stronger effect = lower value 0.997 | S. cerevisiae deletion strains, locus YBR229C, strain ROT2, stronger effect = lower value 1.02 | S. cerevisiae deletion strains, locus YCL029C, strain bik1, stronger effect = lower value 1.03 | S. cerevisiae deletion strains, locus YDL035C, strain GPR1, stronger effect = lower value 0.999 | S. cerevisiae deletion strains, locus YDL074C, strain BRE1, stronger effect = lower value 1.02 | S. cerevisiae deletion strains, locus YDL101C, strain DUN1, stronger effect = lower value 1.03 | S. cerevisiae deletion strains, locus YDL134C, strain PPH21, stronger effect = lower value 1.04 | S. cerevisiae deletion strains, locus YDL185W, strain tfp1, stronger effect = lower value 1.03 | S. cerevisiae deletion strains, locus YDL192W, strain arf1, stronger effect = lower value 1.01 | S. cerevisiae deletion strains, locus YDR101C, strain arx1, stronger effect = lower value 1 | S. cerevisiae deletion strains, locus YDR162C, strain NBP2, stronger effect = lower value 1.03 | S. cerevisiae deletion strains, locus YDR318W, strain mcm21, stronger effect = lower value 1.03 | S. cerevisiae deletion strains, locus YDR388W, stronger effect = lower value 1.03 | S. cerevisiae deletion strains, locus YDR502C, strain sam2, stronger effect = lower value 1.03 | S. cerevisiae deletion strains, locus YEL061C, strain CIN8, stronger effect = lower value 1.02 | S. cerevisiae deletion strains, locus YER110C, stronger effect = lower value 1.04 | S. cerevisiae deletion strains, locus YER155C, strain BEM2, stronger effect = lower value 1.01 | S. cerevisiae deletion strains, locus YER167W, strain BCK2, stronger effect = lower value 1.01 | S. cerevisiae deletion strains, locus YGL078C, strain dbp3, stronger effect = lower value 1.02 | S. cerevisiae deletion strains, locus YGL086W, strain mad1, stronger effect = lower value 1.02 | S. cerevisiae deletion strains, locus YGL248W, strain PDE1, stronger effect = lower value 1.03 | S. cerevisiae deletion strains, locus YGR135W, strain pre9, stronger effect = lower value 1.07 | S. cerevisiae deletion strains, locus YGR252W, strain gcn5, stronger effect = lower value 1 | S. cerevisiae deletion strains, locus YHR030C, strain SLT2, stronger effect = lower value 1.02 and 1.01 | S. cerevisiae deletion strains, locus YHR079C, strain IRE1 (second series), stronger effect = lower value 1.02 | S. cerevisiae deletion strains, locus YHR079C, strain IRE1, stronger effect = lower value 1.01 | S. cerevisiae deletion strains, locus YHR094C, strain hxt1, stronger effect = lower value 1.02 | S. cerevisiae deletion strains, locus YHR129C, strain ARP1, stronger effect = lower value 1.01 | S. cerevisiae deletion strains, locus YHR200W, strain rpn10, stronger effect = lower value 1.03 | S. cerevisiae deletion strains, locus YIL066C, strain RNR3, stronger effect = lower value 1.02 | S. cerevisiae deletion strains, locus YIL073C, strain SPO22, stronger effect = lower value 1.08 | S. cerevisiae deletion strains, locus YIL125W, strain kgd1, stronger effect = lower value 1.02 | S. cerevisiae deletion strains, locus YIR030C, strain dcg1, stronger effect = lower value 1.02 | S. cerevisiae deletion strains, locus YJL095W, strain BCK1, stronger effect = lower value 1.07 and 1.02 | S. cerevisiae deletion strains, locus YJL134W, strain LCB3, stronger effect = lower value 1.02 | S. cerevisiae deletion strains, locus YJL168C, strain set2, stronger effect = lower value 1.02 | S. cerevisiae deletion strains, locus YJL187C, strain SWE1 (second series), stronger effect = lower value 1.04 | S. cerevisiae deletion strains, locus YJR043C, strain POL32, stronger effect = lower value 1.01 | S. cerevisiae deletion strains, locus YJR066W, strain TOR1, stronger effect = lower value 0.954 | S. cerevisiae deletion strains, locus YKL009W, strain mrt4, stronger effect = lower value 0.982 | S. cerevisiae deletion strains, locus YKL068W, stronger effect = lower value 1.02 | S. cerevisiae deletion strains, locus YKL085W, strain MDH1 (second series), stronger effect = lower value 1.01 | S. cerevisiae deletion strains, locus YKL085W, strain MDH1, stronger effect = lower value 1.01 | S. cerevisiae deletion strains, locus YKL190W, strain CNB1, stronger effect = lower value 1.01 | S. cerevisiae deletion strains, locus YKR001C, strain vps1, stronger effect = lower value 1.04 | S. cerevisiae deletion strains, locus YLR039C, strain RIC1, stronger effect = lower value 1.09 | S. cerevisiae deletion strains, locus YLR058C, strain SHM2, stronger effect = lower value 1.02 | S. cerevisiae deletion strains, locus YLR102C, strain apc9, stronger effect = lower value 1.02 | S. cerevisiae deletion strains, locus YLR113W, strain HOG1, stronger effect = lower value 1.03 | S. cerevisiae deletion strains, locus YLR262C, strain YPT6, stronger effect = lower value 1.1 | S. cerevisiae deletion strains, locus YLR268W, strain sec22, stronger effect = lower value 1.01 | S. cerevisiae deletion strains, locus YLR342W, strain FKS1 (second series), stronger effect = lower value 1.03 | S. cerevisiae deletion strains, locus YLR371W, strain rom2, stronger effect = lower value 1.04 | S. cerevisiae deletion strains, locus YLR418C, strain cdc73, stronger effect = lower value 1.04 | S. cerevisiae deletion strains, locus YML016C, strain PPZ1, stronger effect = lower value 1.03 | S. cerevisiae deletion strains, locus YML032C, strain rad52, stronger effect = lower value 1.02 | S. cerevisiae deletion strains, locus YML124C, strain tub3, stronger effect = lower value 1.02 | S. cerevisiae deletion strains, locus YMR078C, strain ctf18, stronger effect = lower value 1.02 | S. cerevisiae deletion strains, locus YMR223W, strain ubp8, stronger effect = lower value 1.01 | S. cerevisiae deletion strains, locus YMR307W, strain GAS1, stronger effect = lower value 1.09 | S. cerevisiae deletion strains, locus YNL067W, strain RPL9B, stronger effect = lower value 1.03 | S. cerevisiae deletion strains, locus YNL183C, strain NPR1, stronger effect = lower value 0.954 | S. cerevisiae deletion strains, locus YNL233W, strain BNI4, stronger effect = lower value 1.05 | S. cerevisiae deletion strains, locus YNL250W, strain rad50, stronger effect = lower value 1.07 | S. cerevisiae deletion strains, locus YNL271C, strain bni1, stronger effect = lower value 1.02 | S. cerevisiae deletion strains, locus YNL298W, strain CLA4, stronger effect = lower value 1.01 | S. cerevisiae deletion strains, locus YNL307C, strain MCK1, stronger effect = lower value 1.03 | S. cerevisiae deletion strains, locus YNR052C, strain pop2, stronger effect = lower value 1.04 | S. cerevisiae deletion strains, locus YOL006C, strain TOP1, stronger effect = lower value 1.1 | S. cerevisiae deletion strains, locus YOL012C, strain htz1 1.02 | S. cerevisiae deletion strains, locus YOL147C, strain pex11, stronger effect = lower value 1.01 | S. cerevisiae deletion strains, locus YOR061W, strain CKA2, stronger effect = lower value 1.02 | S. cerevisiae deletion strains, locus YOR069W, strain VPS5, stronger effect = lower value 1.02 | S. cerevisiae deletion strains, locus YOR136W, strain idh2, stronger effect = lower value 1.02 | S. cerevisiae deletion strains, locus YOR144C, strain elg1, stronger effect = lower value 1.02 | S. cerevisiae deletion strains, locus YOR184W, strain ser1, stronger effect = lower value 1 | S. cerevisiae deletion strains, locus YOR231W, strain MKK1, stronger effect = lower value 1 | S. cerevisiae deletion strains, locus YOR316C, strain cot1, stronger effect = lower value 1.03 | S. cerevisiae deletion strains, locus YPL055C, strain LGE1, stronger effect = lower value 1.05 | S. cerevisiae deletion strains, locus YPL256C, strain CLN2, stronger effect = lower value 0.999 | S. cerevisiae deletion strains, locus YPR119W, strain clb2, stronger effect = lower value 1.02 | S. cerevisiae deletion strains, locus YPR141C, strain kar3, stronger effect = lower value 1.03 | S. cerevisiae deletion strains, locus YPR163C, strain tif3, stronger effect = lower value 1.02 | S. cerevisiae deletion strains, locus YPR167C, strain met16, stronger effect = lower value 1.02 | S. cerevisiae deletion strains, strain wtn01, stronger effect = lower value 1.02 | S. cerevisiae strains, strain wild type, stronger effect = lower value 1.03
